Measured values from PubChem BioAssay (Tox21).
Results filed as inconclusive are left out. Active and inactive are the calls of the source. Unless noted, the call rests on the fitted dose curve; in most records, active means well fitted curve in the direction sought with a large enough effect in the repeat runs; inconclusive means weak or mixed curves; inactive means no such curve, though single readings can be large; an effect the other way counts as inactive or inconclusive.

How the values were obtained:
[1] = qHTS assay to identify small molecule antagonists of the TGF-beta/Smad signaling pathway - cell viability counter screen (AID 1346824); further: nearly all actives have a fitted effect of over 50% in size
Procedure, shortened: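 SBE-bla HEK 293T cells, incubated overnight, then compound plus 0.25 ng/mL TGF-beta1 (stock added) for 5 hr at 37 C. Viability was read in the same wells by CellTiter-Glo luminescence after 30 min at room temperature.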

[2] = qHTS assay to identify small molecule agonists of the TGF-beta/Smad signaling pathway - cell viability counter screen (AID 1346829); further: top concentration of the series differs between compounds; nearly all actives have a fitted effect of over 45% in size
Procedure, shortened: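 After overnight seating at 37 C and 5% CO2, reporter cells got compounds for 5 hr and FRET substrate for 2 hr; cell viability then came from CellTiter-Glo luminescence.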

[3] = qHTS assay to identify small molecule agonists of the TGF-beta/Smad signaling pathway (AID 1346859; active means well fitted activation curve with a large enough effect in the signal ratio in the repeat runs, not every such curve was filed as active; the % refers to the signal ratio; further: series mostly up to about 77 µM)
Procedure, shortened: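 Stable Smad binding element-beta-lactamase HEK 293T cells; 5 hr compound exposure at 37 C under 5% CO2; 2 hr room-temperature substrate step; fluorescence excited at 405 nm, collected at 460 nm and 530 nm.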

[4] = molecular target: Thyrotropin-releasing hormone receptor (Homo sapiens) (UniProt P34981); assay: qHTS assay to identify small molecule antagonists of the thyrotropin-releasing hormone receptor (TRHR) signaling pathway (AID 1346877; active means well fitted inhibition curve with a large enough effect in the repeat runs, not every such curve was filed as active; further: series mostly up to about 51 µM)
Sequence of Thyrotropin-releasing hormone receptor (Homo sapiens) (P34981 whole entry, looked up): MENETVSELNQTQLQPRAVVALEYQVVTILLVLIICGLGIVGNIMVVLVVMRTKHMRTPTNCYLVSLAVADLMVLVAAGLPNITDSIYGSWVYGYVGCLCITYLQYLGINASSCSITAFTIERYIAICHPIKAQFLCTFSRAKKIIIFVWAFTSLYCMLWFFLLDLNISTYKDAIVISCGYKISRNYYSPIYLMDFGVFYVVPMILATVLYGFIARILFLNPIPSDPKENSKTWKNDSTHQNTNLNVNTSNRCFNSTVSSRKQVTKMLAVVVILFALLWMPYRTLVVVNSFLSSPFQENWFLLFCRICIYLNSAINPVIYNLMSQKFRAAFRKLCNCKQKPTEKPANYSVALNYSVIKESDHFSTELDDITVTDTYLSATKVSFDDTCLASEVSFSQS
Procedure, shortened: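 TRHR-expressing HEK293 cells were seeded, cultured 18 h at 37 °C, then loaded with calcium dye for 2 h. Compounds were pre-incubated 5 min at room temperature before 1 nM TRH (final) was added, and kinetic fluorescence was recorded for 3 min.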

[5] = molecular target: Thyrotropin-releasing hormone receptor (Homo sapiens) (UniProt P34981); assay: qHTS assay to identify small molecule agonists of the thyrotropin-releasing hormone receptor (TRHR) signaling pathway (AID 1346891; calls by dose curve; further: series mostly up to about 58 µM)
Procedure, shortened: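 In 1536-format, 1500 TRHR-Hek293 cells per well grew 18 h, took up calcium dye for 2 h at 37 °C, received compound, and were read kinetically; 15-point titrations, triplicates.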

[6] = Human pregnane X receptor (PXR) small molecule agonists, qHTS cell viability counter screen (AID 1346977); further: nearly all actives have a fitted effect of over 50% in size
Procedure, shortened: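 Readout is CellTiter-Fluor fluorescence from PXR-Luc HepG2 cells. Plated cells rested 5hr, then were treated with compounds for 24hr at 37C and 5% CO2, with reagent present during the last hour.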

[7] = Caspase-3/7 induction in HepG2 cells by small molecules, qHTS assay (AID 1346978); further: nearly all actives have a fitted effect of over 15% in size
Procedure, shortened: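 Wild-type HepG2 cells, 2,000/well, settled 5 hr at 37 C and 5% CO2, then compound-treated for 17 hr; caspase-3/7 activity read by luminescent Caspase-Glo 3/7 after 30 min at room temperature.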

[8] = Caspase-3/7 induction in CHO-K1 cells by small molecules, qHTS cell viability counter screen (AID 1346979); further: nearly all actives have a fitted effect of over 35% in size
Procedure, shortened: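 To flag cytotoxic compounds, treated CHO-K1 wild-type cells were given CellTiter-Fluor at 16hr and read fluorescently after 1hr at 37C; the caspase-3/7 luminescence was measured in these same wells.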

[9] = Caspase-3/7 induction in HepG2 cells by small molecules, qHTS cell viability counter screen (AID 1346981); further: series mostly up to about 92 µM; nearly all actives have a fitted effect of over 30% in size
Procedure, shortened: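 Wild-type HepG2 cells (2,000/well) were allowed to settle for 5 hr at 37 C, 5% CO2, then dosed with compounds in DMSO by pin transfer. After 16 hr at 37 C, CellTiter-Fluor was added and fluorescence read 1 hr later.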

[10] = Caspase-3/7 induction in CHO-K1 cells by small molecules, qHTS assay (AID 1346980); further: nearly all actives have a fitted effect of over 15% in size
Procedure, shortened: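 Wild-type CHO-K1 cells exposed to compounds for 17hr at 37 C, 5% CO2. Caspase-3/7 activity then measured by Caspase-Glo 3/7 luminescence after 30min at room temperature.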
On the % scale 0 is the no-effect control and ±100 the full control effect.

CC1(N)CCC(C(C)(C)N)CC1 (configuration not stated)
inactive: outcome [1] | outcome [2] | outcome [3] | outcome [4] | outcome [5] | Potency [6] | outcome [7] | Potency [8] | Potency [9]

C[C@H](CCC(=O)NCC(=O)O)[C@H]1CC[C@H]2[C@@H]3[C@H](O)C[C@@H]4C[C@H](O)CC[C@]4(C)[C@H]3C[C@H](O)[C@]12C
inactive: outcome [1] | outcome [2] | outcome [3] | outcome [4] | outcome [5] | Potency [6] | outcome [7] | outcome [10] | Potency [9]

CCCCCCCCCCCCCC(=O)OC
inactive: outcome [1] | outcome [2] | outcome [3] | outcome [4] | outcome [5] | Potency [6] | outcome [7] | Potency [8] | outcome [10] | Potency [9]

NS(=O)(=O)c1cc2c(cc1Cl)NC(C(Cl)Cl)NS2(=O)=O (configuration not stated)
inactive: outcome [1] | outcome [3] | outcome [4] | outcome [5] | Potency [6] | outcome [7] | Potency [8] | outcome [10] | Potency [9]

CO[Si](CCCS)(OC)OC
inactive: outcome [1] | outcome [2] | outcome [3] | Potency [6] | outcome [7] | Potency [8] | outcome [10] | Potency [9]

CCCCC/C=C/CC(=O)OC
inactive: outcome [1] | outcome [2] | outcome [3] | outcome [7] | Potency [8] | outcome [10] | Potency [9]

OC[C@@H](O)[C@H](O)[C@@H](O)[C@@H](O)CO
inactive: outcome [1] | outcome [2] | outcome [3] | Potency [6] | outcome [7] | Potency [8] | outcome [10] | Potency [9]

C[C@@H]1C[C@H]2[C@@H]3C[C@H](F)C4=CC(=O)C=C[C@]4(C)[C@@]3(F)[C@@H](O)C[C@]2(C)[C@@]1(O)C(=O)CO
inactive: outcome [1] | outcome [3] | outcome [4] | outcome [5] | Potency [6] | outcome [7] | Potency [8] | outcome [10] | Potency [9]

Cc1c(C(C)C)c(=O)n(-c2ccccc2)n1C
inactive: outcome [1] | outcome [2] | outcome [3] | Potency [6] | outcome [7] | Potency [8] | Potency [9]

CCOC(=O)C(C)(C)C
inactive: outcome [1] | outcome [2] | outcome [3] | outcome [7] | Potency [8] | outcome [10] | Potency [9]

CCCCCCCCCCC
inactive: outcome [1] | outcome [2] | outcome [3] | Potency [6] | outcome [7] | Potency [9]

COC(=O)CCC(=O)O
inactive: outcome [1] | outcome [2] | outcome [3] | Potency [6] | outcome [7] | Potency [8] | outcome [10] | Potency [9]

CCOC(=O)OCC/C(SC(=O)OCC)=C(\C)N(C=O)Cc1cnc(C)nc1N
inactive: outcome [1] | outcome [2] | outcome [3] | Potency [6] | outcome [7] | outcome [10] | Potency [9]

CCC1Nc2cc(Cl)c(S(N)(=O)=O)cc2S(=O)(=O)N1 (configuration not stated)
inactive: outcome [1] | outcome [2] | outcome [3] | Potency [6] | Potency [8] | outcome [10] | Potency [9]

CCCO
inactive: outcome [1] | outcome [2] | outcome [3] | Potency [6] | Potency [8] | outcome [10] | Potency [9]

CCOC(=O)CCc1ccccc1
inactive: outcome [1] | outcome [2] | outcome [3] | Potency [6] | outcome [7] | Potency [8] | Potency [9]

CC(C)(c1ccc(Oc2ccc3c(c2)C(=O)OC3=O)cc1)c1ccc(Oc2ccc3c(c2)C(=O)OC3=O)cc1
inactive: outcome [1] | outcome [2] | outcome [3] | Potency [6] | outcome [7] | outcome [10] | Potency [9]

O=C(O)c1ccc(OCCN2CCCCC2)cc1
inactive: outcome [1] | outcome [2] | outcome [3] | Potency [6] | Potency [8] | outcome [10] | Potency [9]

O=C1CC[C@H](C(=O)N2CCCCC2)N1
inactive: outcome [1] | outcome [2] | outcome [3] | Potency [6] | outcome [7] | Potency [8] | Potency [9]

O=c1cc(O)c(Cl)c[nH]1
inactive: outcome [1] | outcome [2] | outcome [3] | Potency [6] | outcome [7] | Potency [8] | Potency [9]

CCCCCCCCCCCCCCCCI
inactive: viability change, negative = cytotoxic [1] -2.44% [at 15.8 µM] | activity change, negative = cytotoxicity [2] 0.0425% [at 15.8 µM] | activation [3] 1.65% [at 15.8 µM] | activity change, negative = cytotoxicity [6] 1.52% [at 19 µM] | activity change, negative = cytotoxicity [8] 4.85% [at 19 µM] | caspase-3/7 activation [10] -0.405% [at 19 µM] | activity change, negative = cytotoxicity [9] 7.09% [at 19 µM]

Cc1cccc(Nc2ccncc2S(=O)(=O)NC(=O)NC(C)C)c1
inactive: outcome [1] | outcome [2] | outcome [3] | Potency [9]

C[N+](C)(C)CC(O)CCl (configuration not stated)
inactive: outcome [1] | outcome [2] | outcome [3] | outcome [7] | outcome [10] | Potency [9]

O=C(Nc1cccc(C2=NCCN2)c1)Nc1cccc(C2=NCCN2)c1
inactive: viability change, negative = cytotoxic [1] -4.13% [at 15.8 µM] | activity change, negative = cytotoxicity [2] -14.4% [at 15.8 µM] | activation [3] 0.662% [at 15.8 µM] | caspase activation [7] -0.792% [at 19 µM] | activity change, negative = cytotoxicity [9] 2.76% [at 19 µM]

Cc1oc(=O)oc1CN1CCN(c2cc3c(cc2F)c(=O)c(C(=O)O)c2n3C(C)S2)CC1 (configuration not stated)
inactive: outcome [1] | outcome [2] | outcome [4] | outcome [5] | Potency [6] | Potency [8] | outcome [10] | Potency [9]

CCOC(=O)CCCCCCCCC(=O)OCC
inactive: outcome [1] | outcome [3] | outcome [4] | outcome [5] | Potency [6] | outcome [7] | Potency [8] | outcome [10] | Potency [9]

CC(=O)OC(C)(C)Cc1ccccc1
inactive: outcome [1] | outcome [2] | outcome [3] | outcome [7] | Potency [9]

CCN(CCC#N)c1ccccc1
inactive: outcome [1] | outcome [2] | outcome [3] | Potency [6] | outcome [7] | Potency [8] | Potency [9]

Cc1ccccc1C
inactive: outcome [1] | outcome [2] | outcome [3] | outcome [7] | Potency [8] | Potency [9]

COc1cc2c(Nc3ccc(Br)cc3F)ncnc2cc1OCC1CCN(C)CC1
inactive: outcome [1] | outcome [2] | outcome [3] | Potency [6] | outcome [7] | Potency [8] | outcome [10] | Potency [9]

CCC(=O)OCCC(C)CCC=C(C)C (configuration not stated)
inactive: outcome [1] | outcome [2] | outcome [3] | Potency [6] | outcome [7] | outcome [10] | Potency [9]

CCCC(C)CC (configuration not stated)
inactive: outcome [1] | outcome [2] | outcome [3] | Potency [6] | outcome [7] | outcome [10] | Potency [9]
